The sample as a whole holds a higher share of hits than the screen did.
Tgondii IFNg: T. gondii growth inhibition with IFN-gamma, primary screen, cell-based | Toxoplasma gondii growth in IFN-gamma-treated host cells; active compounds read low | activity change, negative = inhibition, % (concentration not given with the values) | 3.8% of 69,000 active | AID 1259416, 2018; in the data active = activity change below about -70%, passing the limit was not always enough;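 note: host cells are HeLa cells infected with Toxoplasma gondii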
Active calls of the source: *; ! = a repeat was not active.

What do the screens show for `CC(C)NC(=O)[C@@H]1CC[C@H]2[C@@H](CCN2c2ncc(F)cn2)O1`?
Tgondii IFNg: -1

What do the screens show for `Cc1ccc(NC(=O)CC(=O)NCCN2CCCCC2CO)cc1Cl` (centres undefined)?
Tgondii IFNg: -64

How did Cc1ccc(CNC(=O)c2nc(Nc3ccccc3)c3ccccc3n2)cc1 do in these assays?
Tgondii IFNg: 57

How did COc1cccc(CN2CCCC(c3ccc4c(NCc5cccc(C)n5)n[nH]c4n3)C2)c1 (centres undefined) do in these assays?
Tgondii IFNg: -83*

How did CN(C)c1ccc(C(=O)NCCCCCCC(=O)NO)cc1 do in these assays?
Tgondii IFNg: -88*!

What do the screens show for `O=C(c1cccs1)N1CCOC2CC(COc3ccccn3)CC21` (centres undefined)?
Tgondii IFNg: 6

Results for CCOc1cc(CNC(=O)c2nc(N3CCOCC3)c3ccccc3n2)ccc1OC ?
Tgondii IFNg: -20

Results for FC(F)(F)c1cccc(N2CCN(c3nc(-c4ccc(Cl)cc4)nc4ccccc34)CC2)c1 ?
Tgondii IFNg: -22

How did Cc1ccc(NC(=O)c2c(O)c3ccccc3[nH]c2=O)cc1 do in these assays?
Tgondii IFNg: 145

What do the screens show for `Cc1oc(C(C)C)cc1C(=O)NCC1CCCN(S(C)(=O)=O)C1` (centres undefined)?
Tgondii IFNg: -20

Results for CCOC(=O)c1cnc2oc3ccc(O)cc3c2c1-c1ccccc1 ?
Tgondii IFNg: 14

Results for COC(=O)C1=C(C)NC(C)=C([N+](=O)[O-])[C@H]1c1ccccc1C(F)(F)F ?
Tgondii IFNg: -34

How did Fc1cccc(CN2CCN(Cc3ccc(-c4ccccc4)nc3)CC2)c1 do in these assays?
Tgondii IFNg: 0

What do the screens show for `O=C(c1cccs1)N1CCCn2cnc(CN3CCCC3)c2C1`?
Tgondii IFNg: 2

Results for CCn1nccc1C(=O)N1CCC(c2n[nH]c(=O)n2-c2ccccc2)CC1 ?
Tgondii IFNg: 93

How did O=c1[nH]cc(-c2ccccc2)cc1CNc1cccc(S(=O)(=O)NC2CCCC2)c1 do in these assays?
Tgondii IFNg: 187

What do the screens show for `COc1cccc(CCNC(=O)CC2CCN(C(=O)c3oc(C)nc3C)CC2)c1`?
Tgondii IFNg: 2

What do the screens show for `CC(=O)N1CCc2c(nc(C)nc2NCc2nc(C)c3c(n2)CCCC3)C1`?
Tgondii IFNg: -6

Results for Cc1nnnn1-c1cccc(C(=O)N2CCC(c3cc(C(C)C)n[nH]3)CC2)c1 ?
Tgondii IFNg: -4

Results for Cc1ccc(-c2nc3c(s2)CN(S(=O)(=O)c2ccc(F)cc2F)CC3)cc1 ?
Tgondii IFNg: -88*

What do the screens show for `CC[C@H](C(=O)N1CCCC[C@H]1C(=O)O[C@H](CCc1ccc(OC)c(OC)c1)c1cccc(OCC(=O)NCCNC(=O)COc2cccc([C@@H](CCc3ccc(OC)c(OC)c3)OC(=O)[C@@H]3CCCCN3C(=O)[C@@H](CC)c3cc(OC)c(OC)c(OC)c3)c2)c1)c1cc(OC)c(OC)c(OC)c1`?
Tgondii IFNg: -72*

What do the screens show for `Cc1cnccc1N1CCCN(C(=O)CCc2n[nH]c3c2CCCC3)CC1`?
Tgondii IFNg: -4

How did O=C(C1CCOCC1)N(CCO)CCSc1ccc(Cl)cc1 do in these assays?
Tgondii IFNg: 5

Results for COc1ccc(-c2nc(C)c(CCNS(=O)(=O)c3ccc(C)cc3)s2)cc1OC ?
Tgondii IFNg: inactive

Results for Cc1cnc(CNC(=O)c2c(=O)c3ccc(N4CCCN(C)CC4)nc3n3c2sc2ccccc23)cn1 ?
Tgondii IFNg: -81*

Results for Cc1ccccc1-c1ccc([C@@H]2[C@@H](CO)N3CCCCN(S(=O)(=O)Cc4ccccc4)C[C@H]23)cc1 ?
Tgondii IFNg: -60

Results for CN(C)C1CCN(C(=O)c2cnc(-c3noc4cc(-c5ccccc5)ccc34)s2)CC1 ?
Tgondii IFNg: -12

What do the screens show for `O=C(C1CC1)N1CCc2c(CNc3ncccn3)n[nH]c2C1`?
Tgondii IFNg: -1

Results for CC1=C(C(=O)NCCCN2CC(C)CC(C)C2)C2(CCCCC2)OC1=O (centres undefined) ?
Tgondii IFNg: -80*

Results for CCN(Cc1ccccc1)C(=O)CN1C(=O)CCc2cc(Br)ccc21 ?
Tgondii IFNg: 9

What do the screens show for `Cc1cc(C)n(Cc2nc(-c3ccc(NC(=O)c4ccccc4F)cc3)oc2C)n1`?
Tgondii IFNg: -41

Results for Cc1ccc(-c2csc(NC(=O)c3ccccc3)n2)c(C)c1 ?
Tgondii IFNg: 49

How did NC(=O)c1ccccc1O do in these assays?
Tgondii IFNg: 11

What do the screens show for `COc1ccc(-c2ccccc2[C@H]2[C@@H](C#N)N(C(=O)NC(C)C)[C@H]2CO)cc1`?
Tgondii IFNg: -12

Results for CCOCC1CC2(COCCN2C(=O)c2cc(C)oc2C)CO1 (centres undefined) ?
Tgondii IFNg: 5

Results for Nc1nnc(-c2cccc(Cl)c2Cl)c(N)n1 ?
Tgondii IFNg: 2

Results for COc1cc2oc3cc(OC)c(OC)c(CC=C(C)C)c3c(=O)c2c(O)c1CC=C(C)C ?
Tgondii IFNg: 8

Screening data deposited in PubChem by Broad Institute.
